High-throughput results as filed in PubChem BioAssay.
Many of the other results were omitted from the sample, so hits are more common in it than they were.
TbPYK inhibitor = T. brucei pyruvate kinase inhibition. Potency, µM (series often up to 76.8 µM), inactives show at the highest dose activity, negative = inhibition, most hits filed as inhibitors. Q57TT1. AID 624173. 410,000 tested, 0.12% active. TbPYK enzyme, Kinase-Glo Plus ATP luminescence, 45 min; note: potency is the fitted concentration of half-maximal effect; % is set by controls: 0 for no effect and ±100 for the full control effect; nearly all actives have a fitted effect of over 50% in size
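Activity of T. brucei pyruvate kinase was followed by Kinase-Glo Plus luminescence after the enzyme reacted 45 min at room temperature with 130 uM ADP (final) and substrate. Test compounds were added before ADP at multiple concentrations.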
Giardia FBPA inh = blocks Giardia fructose-bisphosphate aldolase activity | A8B2U2 | purified Giardia FBPA | Potency, µM (highest dose often 59.6 µM), for inactives: at the highest dose activity, negative = inhibition, usual class: inhibitors | 290,000 tested, 0.71% active | AID 2451; note: potency is the fitted concentration of half-maximal effect; % is set by controls: 0 for no effect and ±100 for the full control effect; nearly all actives have a fitted effect of over 55% in size
Target sequence (A8B2U2 whole entry, looked up): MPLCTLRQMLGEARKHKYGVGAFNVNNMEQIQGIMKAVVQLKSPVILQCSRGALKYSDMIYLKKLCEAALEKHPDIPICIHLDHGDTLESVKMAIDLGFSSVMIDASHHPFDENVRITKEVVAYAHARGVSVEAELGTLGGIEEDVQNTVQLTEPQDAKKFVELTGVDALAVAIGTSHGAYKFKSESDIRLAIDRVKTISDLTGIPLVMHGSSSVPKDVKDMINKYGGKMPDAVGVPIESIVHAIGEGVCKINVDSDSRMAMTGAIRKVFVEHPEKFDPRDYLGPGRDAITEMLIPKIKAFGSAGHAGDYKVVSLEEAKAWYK
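Giardia FBPA (40 nM reagent) was preincubated 10 min at RT with compound (up to 57.5 uM final), then substrate plus GAPDH/TPI/NAD/arsenate coupling system with diaphorase/resazurin was added; resorufin fluorescence (525/598 nm) was read after 20 min.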
RE007 growth inh = less growth of the S. pombe RE007 Vpr strain; S. pombe RE007 Vpr strain, BacTiter-Glo ATP luminescence, 24 h; Potency, µM (series often up to 92.2 µM), inactives show top-dose activity change, negative = less growth, usual class: inhibitors; 360,000 tested, 0.21% active; active = well fitted falling curve with a large enough effect; inconclusive = small, poorly fitted or top-dose-only effect; inactive = no such curve, though single readings can be large or run the other way; note: potency is the fitted concentration of half-maximal effect; % is set by controls: 0 for no effect and ±100 for the full control effect; nearly all actives have a fitted effect of over 50% in size
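Fission yeast RE007 carrying one integrated HIV-1 vpr copy, seeded at OD 0.01 in PMG+AL medium with 23 nL pinned compound. Grown 24 h at 30 degrees; viability read by BacTiter-Glo luminescence after 5 min.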
Shiga inhibitor = inhibitors of Shiga toxin in Vero cells; Vero cells, Shiga toxin protein synthesis inhibition reporter; inhibition, % at 38.7 µM; 290,000 tested, 9.2% active; in the data active = inhibition mostly above about 28%, no sharp cut-off; inactive = mostly below about 43%; note: 0% is about no effect
Cycloheximide cs = counter-screen for Shiga toxin inhibitors: cycloheximide protein synthesis inhibition | cell reporter, cycloheximide protein synthesis inhibition counterscreen | max response, % | 300,000 tested, 12% active | AID 2314; in the data active = max response mostly above about 13%, no sharp cut-off; inactive = mostly below about 14%; note: read at 38.3 µM for the half of the compounds with a filed dose; 0% is about no effect
LmPK inhibitor = LmPK (Leishmania mexicana) enzyme inhibition; Q27686; purified LmPK, Kinase-Glo ATP luminescence, 1 h; Potency, µM (titrated, usually from 57.5 µM), for the others: at the highest dose activity change, negative = inhibition, actives largely listed as inhibitors; 290,000 tested, 0.37% active; AID 1721; note: potency is the fitted concentration of half-maximal effect; % is set by controls: 0 for no effect and ±100 for the full control effect
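Pyruvate kinase activity monitored as ATP production (luciferase luminescence). Conditions: 0.1 nM enzyme, 0.5 mM PEP, 0.1 mM ADP, 1 h, RT; normalized against uninhibited and no-enzyme wells.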
* hit, by the source's call; [ ] = remark or other dose. Unless noted, calls come from the whole dose curve; as a rule, active = well fitted curve in the direction sought with a large enough effect; inconclusive = small, poorly fitted or top-dose-only effect, or another doubt; inactive = no such curve, though single readings can be large; an effect the other way counts as inactive or inconclusive.

For Cc1csc(NC(=O)/C=C/c2ccco2)n1 the results were TbPYK inhibitor -7%, Giardia FBPA inh -7%, RE007 growth inh 4%, Shiga inhibitor 35*, Cycloheximide cs 25* and LmPK inhibitor -10%.
Screening COc1cccc2c1C(=O)c1c(O)c3c(c(O)c1C2=O)C[C@](O)(C(=O)CO)C[C@@H]3O[C@H]1C[C@H](N)[C@@H](O)[C@H](C)O1 returned TbPYK inhibitor 5%.
COc1ccc(Cn2c(=O)c3oc4ccccc4c3n(Cc3ccccc3)c2=O)cc1 was read as TbPYK inhibitor -5%.
Screening c1csc(-c2nnc(Cc3cccc4ccccc34)o2)c1 returned TbPYK inhibitor -6%, Giardia FBPA inh 15%, RE007 growth inh -23%, Shiga inhibitor 29, Cycloheximide cs 17* and LmPK inhibitor 5%.
For Cc1nc(Nc2c(Cl)cccc2Cl)sc1C(=O)Nc1ccccc1 the results were TbPYK inhibitor -1%, Giardia FBPA inh 2%, RE007 growth inh 0%, Shiga inhibitor 21, Cycloheximide cs 19* and LmPK inhibitor 3%.
For CC1(C)COC(/C=C/c2cccc([N+](=O)[O-])c2)=N1 the results were TbPYK inhibitor 1%, Giardia FBPA inh 1%, RE007 growth inh -16%, Shiga inhibitor 65*, Cycloheximide cs 34* and LmPK inhibitor -7%.
For CC1(C)CC(N(CCc2ccccc2)Cc2ccccc2)CCO1 (stereo unspecified) the results were TbPYK inhibitor -2%, Giardia FBPA inh inconclusive, RE007 growth inh 0%, Shiga inhibitor -12, Cycloheximide cs 5 and LmPK inhibitor 1%.
`COc1ccccc1N1CCN(/N=C/C(Cl)=C/c2ccccc2)CC1` gave TbPYK inhibitor 0%, Giardia FBPA inh -2%, RE007 growth inh -14%, Shiga inhibitor 81*, Cycloheximide cs 33* and LmPK inhibitor -14%.
`Cc1ccc(N/N=C(\C#N)C(=N)N2CCOCC2)cc1` gave TbPYK inhibitor 4%, Giardia FBPA inh -4%, RE007 growth inh -5%, Shiga inhibitor active, Cycloheximide cs 56* and LmPK inhibitor -1%.
Screening O=[N+]([O-])c1ccc(CN2CCN(c3nc4ccccc4s3)CC2)cc1 returned TbPYK inhibitor 2%, Giardia FBPA inh -5%, RE007 growth inh 6%, Shiga inhibitor 24, Cycloheximide cs 12* and LmPK inhibitor 8%.
Screening Cc1ccccc1Cn1c(C)c(C(=O)NCCC#N)sc1=O returned TbPYK inhibitor 1% and RE007 growth inh 4%[18.4 µM].
For C[N+]1(C)CCC(OC(=O)CC(O)(c2ccccc2)C2CCCC2)C1 (stereo unspecified) the results were TbPYK inhibitor -9%.
Cc1ccc(Nc2nc(N)c([N+](=O)[O-])c(NCc3ccco3)n2)cc1C was read as TbPYK inhibitor -6%, Giardia FBPA inh -9%, RE007 growth inh -12%, Shiga inhibitor 54*, Cycloheximide cs 67* and LmPK inhibitor 1%.
CCN1C(=O)[C@H]2[C@@H](c3ccc(C(F)(F)F)cc3)N[C@]3(CCCN(Cc4ccc(C)cc4)C3=O)[C@H]2C1=O was read as TbPYK inhibitor 5% and RE007 growth inh -2%.
Screening CC(C)C(=O)Nc1cccc(COc2cccc(CN(Cc3ccccc3)C(=O)OC(C)(C)C)c2)c1 returned TbPYK inhibitor 0% and RE007 growth inh -10%.
O=C(NC1=NCCS1)c1ccc(-c2ccc(Cl)cc2)o1 was read as TbPYK inhibitor 5%, Giardia FBPA inh 0%, RE007 growth inh inconclusive, Shiga inhibitor 77*, Cycloheximide cs 56* and LmPK inhibitor 1%.
CC(C)NC(=O)C1(C)CCN1Cc1ccc(Cl)cc1 (stereo unspecified) was read as TbPYK inhibitor -6% and RE007 growth inh 1%[18.4 µM].
